The text below walks through data of PubChem BioAssay (NCI).

About 83,000 compounds went through this panel and 20% of them were active in at least one assay; those are over-represented in the sample as a whole.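 Percent growth is the endpoint: 0 to 100 indicates growth inhibition (40 means 60% inhibition), 0 means no net growth, and negative values indicate cell death.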 Values without a mark were called inactive. Active and inactive are the calls of the source. Rule for the calls: active = growth percent below 10; inactive = the rest.

Test in all cases: NCI-60 one-dose screen, 48 h (100 = growth as untreated, 0 = no growth, -100 = all killed)
Common to all, as to conditions: 10 µM unless noted

For experiment [1], the system named is T-47D breast.
Experiment [2] concerns BT-549 breast.
In experiment [3] the test system is MDA-MB-435 melanoma.
The subject of experiment [4] is SW-620 colon.
The subject of experiment [5] is MCF7 breast.
Experiment [6] relates to HCT-116 colon.
For experiment [7], the system named is HCC-2998 colon.
The subject of experiment [8] is KM12 colon.

For `COc1ccc2c(c1)OC1=C(C(=O)OC1)C2c1cc(OC)c(OC)c(OC)c1` (configuration not stated), the growth is 66.3% in experiment [1]; 34.5% in experiment [2]; -38.5% (active) in experiment [3]; 23.2% in experiment [4]; 27.1% in experiment [5]; 19.3% in experiment [6]. For the same compound, the results for the growth in experiment [7] and in experiment [8] were 6.19% (active) and 13.1%, respectively.
Take `C=C(C)[C@@H]1CC[C@]2(C(=O)O)CC[C@]3(C)[C@H](CC[C@@H]4[C@@]5(C)C[C@@H](CC#Cc6ccc(Br)cc6)C(=O)C(C)(C)[C@@H]5CC[C@]43C)[C@@H]12`: the growth in experiment [1] was 48.3%; in experiment [2], 69.8%; in experiment [3], 42.4%; in experiment [4], 42.1%; in experiment [5], 49%; in experiment [6], 39.4%. The growth in experiment [7] is 61.4%; in experiment [8], 40.3%.
For `Clc1ccc(N2N=C(c3cccc(Nc4ccncc4)c3)CC2c2ccccc2)cc1` (configuration not stated), the growth in experiment [1] is 96.9%; in experiment [2], 92.9%; in experiment [3], 67.5%; in experiment [4] it was 86.2%; in experiment [5], 76.2%; in experiment [6], -78.7% (active). Further, the growth in experiment [7] was 97%; in experiment [8] it was 90.4%.
Turning to `C1=C2CNCC3=Cc4ccc5ccccc5c4OC23Oc2c1ccc1ccccc21`, the growth in experiment [1] was 66.7%; in experiment [2], 79.9%; in experiment [3], -69.7% (active); in experiment [4] it was 8.75% (active); in experiment [5], 12%; in experiment [6] it was 11.1%. Moreover, the growth in experiment [7] was 56.9%; in experiment [8], 15.2%.
Consider `Cn1c(COC(=O)NCCN2CCOCC2)nc2c(N3CCOCC3)nc(-c3ccccc3)nc21`, for which the growth was -28.9% (active) in experiment [1]; -66.4% (active) in experiment [2]; -87.4% (active) in experiment [3]; -76.9% (active) in experiment [4]; -59% (active) in experiment [5]; -80.9% (active) in experiment [6]. In addition, the growth in experiment [7] was -53.8% (active); in experiment [8], -5.33% (active).
In the case of `N#Cc1c(NC(=O)c2cccc(Br)c2)sc2c1CCCC2`, the growth in experiment [1] was 77.9%; in experiment [2], 96.7%; in experiment [3], 10.8%; in experiment [4], 50.5%; in experiment [5], 51.8%; in experiment [6], 74.9%. Also, the growth in experiment [7] is 94.7%; in experiment [8], 69.5%.
Turning to `Clc1cc(Cl)cc(N2N=C(c3cccc(Nc4ccncc4)c3)CC2c2ccccc2)c1` (configuration not stated), the growth was 77.7% in experiment [1]; 78.2% in experiment [2]; -38.9% (active) in experiment [3]; -68.6% (active) in experiment [4]; -11% (active) in experiment [5]; 38.7% in experiment [6]. Also, the growth in experiment [7] was -58.8% (active); in experiment [8], -8.16% (active).
For the compound `CC(=O)c1c[nH]c2ccc(-c3ccnc(Nc4ccc(NC(=O)C5CCCC5)c(CN5CCOCC5)c4)n3)cc12`, the growth was -0.198% (active) in experiment [1]; -7.17% (active) in experiment [2]; -76% (active) in experiment [3]; 0.153% (active) in experiment [4]; -38.1% (active) in experiment [5]; 0.944% (active) in experiment [6]. Besides, the growth is -31.4% (active) in experiment [7] and -64.1% (active) in experiment [8].
Take `Clc1nc(Cl)c2ncn(CC3(Cn4cnc5c(Cl)nc(Cl)nc54)COC3)c2n1`: the growth in experiment [1] was -61.7% (active); in experiment [2], -93.2% (active); in experiment [3] it was -85.7% (active); in experiment [4], -88.7% (active); in experiment [5] it was -52.4% (active); in experiment [6], -100% (active). Moreover, the growth in experiment [7] was -85.3% (active); in experiment [8], -73.4% (active).
As for `CC(=O)CCSc1ccc(OC(C)=O)cc1`, the growth is 91.9% in experiment [1]; 96.5% in experiment [2]; 104% in experiment [3]; 105% in experiment [4]; 102% in experiment [5]; 97% in experiment [6]. For the same compound, the figures for the growth in experiment [7] and in experiment [8] were 89.7% and 99.9%, respectively.
As for `CCOC(=O)N1CCN(CCCCl)CC1`, the growth in experiment [1] is 103%; in experiment [2] it was 99.5%; in experiment [3], 103%; in experiment [4], 107%; in experiment [5], 97.7%; in experiment [6] it was 93.8%. In addition, the figures for the growth in experiment [7] and in experiment [8] were 101% and 105%, respectively.
In the case of `c1ccc2c(-c3c4ccsc4cc4[nH]c5ccccc5c34)c[nH]c2c1`, the growth in experiment [1] is 26.3%; in experiment [2] it was 33.9%; in experiment [3] it was 1.93% (active); in experiment [4] it was 25.4%; in experiment [5] it was 15%; in experiment [6], 17.5%. Moreover, the growth in experiment [7] was 65.6%; in experiment [8], 14.9%.
With `COc1ccc(C(=O)c2cc3c(N)c(C(=O)Nc4cccc(OC)c4)sc3nc2C)cc1`, the growth was 62.6% in experiment [1]; 45.6% in experiment [2]; -14.3% (active) in experiment [3]; 30.1% in experiment [4]; 23.4% in experiment [5]; 11.1% in experiment [6]. The figures for the growth in experiment [7] and in experiment [8] were 19.5% and 20.9%, respectively.
On to `COc1ccc(C2CC(c3cccc(Nc4ccncc4)c3)=NN2c2ccc(Cl)cc2)cc1` (configuration not stated), for which the growth in experiment [1] was 65.7%; in experiment [2], 105%; in experiment [3] it was -85.4% (active); in experiment [4], -89.4% (active); in experiment [5], -16.8% (active); in experiment [6], 108%. Also, the growth is -13.5% (active) in experiment [7] and -72.1% (active) in experiment [8].
